# Most compounds without a hit are left out; they make up all but 21% or so of the library.
# NS1 inh = blocks influenza NS1 protein function | Potency, µM (highest dose often 46.1 µM) | actives 0.4% (n = 270,000) | AID 2326; calls by dose curve; also: actives are rising curves; nearly all actives have a fitted effect of over 50% in size
#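 OD600 was taken as the measure of yeast growth restored by compound in an NS1-expressing S. cerevisiae strain. Cells had been washed out of glucose medium and diluted 1:100 into galactose -URA medium, pH 6.0.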
# Pf growth 96h = P. falciparum growth inhibition at 96 hours | P. falciparum luciferase reporter growth, 96 h | Potency, µM (top dose mostly 28.7 µM), most hits filed as inhibitors | actives 6.9% (n = 320,000)
#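 Luminescence readout: decreased luciferase signal marks inhibited growth of reporter-expressing P. falciparum in infected red cells (2% hematocrit, 0.05% parasitemia final), exposed to compound two generations (96 h, 37 C, 5% CO2).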
# Pf growth 48h = P. falciparum growth inhibition at 48 hours (one generation). actives 5.9% (n = 310,000). Potency, µM (doses to about 28.7 µM), usual class: inhibitors. AID 504832. P. falciparum luciferase growth in erythrocytes, 48 h
#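 Luciferase-expressing P. falciparum in infected erythrocytes (2% hematocrit, 0.1% parasitemia final) in RPMI 1640/0.5% Albumax were exposed to compound for 48 hours at 37 C, 5% CO2; growth read as luminescence.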
# Shiga inhibitor = blocks Shiga toxin action in Vero cells. Vero cells, Shiga toxin protein synthesis inhibition reporter. inhibition, % at 38.7 µM. actives 9.2% (n = 290,000); in the data active = inhibition mostly above about 28%, no sharp cut-off; inactive = mostly below about 43%
# Cycloheximide cs = counter-screen for Shiga toxin inhibitors: cycloheximide protein synthesis inhibition | actives 12% (n = 300,000) | AID 2314 | max response, % | cell reporter, cycloheximide protein synthesis inhibition counterscreen; in the data active = max response mostly above about 13%, no sharp cut-off; inactive = mostly below about 14%; also: read at 38.3 µM for the half of the compounds with a filed dose
# Numbers stand for hits; – = inactive; ? = inconclusive; · = no result given. Unless noted, calls follow the shape of the dose curve; as a rule, active = well fitted inhibition curve with a large enough effect; inconclusive = small, poorly fitted or top-dose-only effect, or another doubt; inactive = no such curve, though single readings can be large or run the other way.
SMILES,NS1 inh,Pf growth 96h,Pf growth 48h,Shiga inhibitor,Cycloheximide cs
CC(C)(C)C(=O)Nc1nnc(SCC(=O)NC2CC2)s1,–,–,–,–,–
Nc1c(S(=O)(=O)O)cc(Nc2cccc(S(N)(=O)=O)c2)c2c1C(=O)c1ccccc1C2=O,–,·,·,·,·
CC(=O)N1CCOc2ccc(S(=O)(=O)N3CC(C)CC(C)C3)cc21 (centres undefined),–,9.3µM,–,–,–
CCc1cccc(CC)c1NC(=O)/C(C#N)=C/c1ccccc1C(F)(F)F,–,?,–,–,–
CCN1CCN(c2ccc(N3CCN(S(=O)(=O)c4ccc(C)c([N+](=O)[O-])c4)CC3)nn2)CC1,·,0.93µM,13µM,·,·
O=C(CNCC1CCCCC1)Nc1ccc(OC(F)(F)F)cc1,·,–,–,–,–
Cc1ccc(OCC(=O)Nc2ccc(NC(=O)c3ccccc3)c(C)c2)cc1,–,?,–,–,–
CCCCCCNc1nc(NCc2ccco2)nc(OCC)n1,–,·,–,–,–
CC(C)c1nnc(NC(=O)CCS(=O)(=O)c2ccccc2)s1,–,–,–,44,–
O=C(NCc1n[nH]c(=S)n1-c1ccc(Cl)c(Cl)c1)c1ccco1,–,15µM,?,–,–
COC(=O)C1=C(C)NC(=O)CC1c1cccc(Cl)c1Cl (centres undefined),–,?,5.22µM,–,–
O=C(Nc1cccc(-c2cnc3ccccc3n2)c1)c1ccco1,–,–,?,100,55
CC(=O)Nc1ccc2nc(-c3cccn3C)[nH]c2c1,–,–,–,·,17
CCOc1ccccc1C(=O)Nc1cc(C(=O)NCCc2ccccc2)ccc1Cl,–,?,?,–,–
CCOC(=S)SCC(=O)N1CCc2ccccc2C1C1C(=O)CCCC1=O (centres undefined),–,–,–,–,–
CC(=O)Nc1ccc(S(=O)(=O)Nc2nc3ccccc3nc2N2CCCCCC2)cc1,–,–,–,–,–
Clc1ccc(OCc2nnc3n2N=C(c2ccc4c(c2)OCCO4)CS3)c(Cl)c1,–,–,?,–,14.9
COc1ccc(Nc2nc(-c3sc(NC(C)=O)nc3C)cs2)cc1,–,10µM,·,–,–
CCOC(=O)c1cccc(C2=CC(=O)C[C@H](c3ccc(OC)cc3)C2)c1,·,–,–,·,·
CNc1nc(Oc2ccc(=O)n(C)n2)nc(N2CCOCC2)n1,–,–,?,–,–
Cc1onc(-c2ccccc2)c1C(=O)Nc1nc2c(s1)CCCC2,–,·,–,–,32
NC(=O)c1sc2nc(-c3ccccc3)ccc2c1N,–,–,?,96.9,35.1
Cc1cc(NC(=O)Nc2cc(Cl)ccc2C)no1,–,–,–,–,12
Cc1cccc(/C(N)=N/OC(=O)CCc2ccccc2)c1,–,–,–,52,32
O=C(CSc1nc2cc(Cl)c(Cl)cc2[nH]1)c1ccc2c(c1)OCO2,–,4.65µM,4.15µM,–,–
Cc1cccn2c(=O)c3cc(C(=O)NCCC4=CCCCC4)n(C)c3nc12,–,?,?,–,–

# High-throughput results from PubChem.
